Results on 24 compounds are retold here after PubChem BioAssay (EPA / NIEHS).

Experiment [1] can be described thus: CCTE_Deisenroth_H295R-HTRF_384WELL_ESTRADIOL: CCTE's H295R-HTRF Assay Evaluation of Estradiol Concentration, Deisenroth Lab (AID 2284361; active = hit-call score of the fitted dose curve at least 0.9, where 1 is the maximum; inactive = score below 0.9). As to conditions: actives raise or lower the signal. An outline of the steps: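 H295R cells exposed 48 h to chemicals at 0.001 - 100 uM final (nine points, triplicate); estradiol in conditioned medium measured by HTRF immunoassay, fitted bidirectionally versus DMSO. Viability by CellTiter-Glo on same plates.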

The nature of experiment [2]: CCTE_Deisenroth_H295R-HTRF_384WELL_TESTOSTERONE: CCTE's H295R-HTRF Assay Evaluation of Testosterone Concentration, Deisenroth Lab (AID 2284373; active = hit-call score of the fitted dose curve at least 0.9, where 1 is the maximum; inactive = score below 0.9). Particulars: actives raise or lower the signal. A digest of the protocol:
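Secreted testosterone was quantified by HTRF immunoassay of medium from human adrenocortical H295R cells after 48 h chemical exposure at 0.001–100 uM final. Gain or loss was fitted against DMSO. ATP-based viability was read on matched wells, five experimental replicates.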
Background: Time-resolved FRET reads energy transfer from a long-lived donor to a nearby acceptor.

The nature of experiment [3]: CCTE_Deisenroth_H295R-HTRF_384WELL_CTOX: Cytotoxicity Assessment in CCTE's H295R-HTRF Assay, Deisenroth Lab (AID 2284380). A digest of the protocol: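 H295R adrenocortical carcinoma cells plated 24 h, then exposed 48 h to nine-point series 0.001–100 uM final, triplicate, n=5. ATP measured by CellTiter-Glo 2.0 luminescence on same plates after medium collection; loss versus DMSO.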

Experiment [4] deals with SERPINA7 (gene 6906). The experiment in a line: CCTE_GLTED_hTBG: CCTE's human Thyroxine-binding Globulin (TBG) Inhibition Assay, Great Lakes Toxicology and Ecology Division (GLTED) Lab (AID 2284343).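 Also: active chemicals lower fluorescence versus DMSO baseline by displacing probe.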 An outline of the steps:
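hTBG + test chem, 2 h; ANSA probe displacement; fluorescence readout ex380/em475; DMSO = neg ctrl/baseline; cell-free.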

Experiment [5] is described as follows: CCTE_Mundy_HCI_iCellGluta_NOG_NeuronCount: CCTE's Neurite Outgrowth Assay in iCellGluta cells for Neuron Count, Mundy Lab (AID 2284340).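 Also: cells fixed about 48 h after compound addition.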 A digest of the protocol:
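Neuron count read by automated high-content imaging of Hoechst 33342 and betaIII-tubulin/Alexa Fluor-488 labelling in human iPSC glutamatergic neurons. Activity fitted relative to DMSO.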

The nature of experiment [6]: CCTE_Mundy_HCI_iCellGluta_NOG_NeuriteCount: CCTE's Neurite Outgrowth Assay in iCellGluta cells for Neurite Count, Mundy Lab (AID 2284342).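 Also: chemical exposure about 48 hours starting 2 hours after plating.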
Experiment [7] in a line: VALA_TUBHUV_Agonist_TubuleLength: VALA Sciences human Umbilical Vein Endothelial Tubule Formation (TUBHUV) Agonism Assay (AID 2284337). The procedure:
VALA_TUBHUV_Agonist is a cell-based, multiplexed assay that uses human umbilical vein endothelial cells (HUVEC). Measurements were taken 72 hours after chemical dosing in a 96-well plate.VALA_TUBHUV_Agonist_TubuleLength is the one of two assay components measured from the VALA_TUBHUV_Agonist assay. It is designed to make measurements of tubulogenesis, a form of morphology reporter, as detected with fluorescence intensity signals by HCS Fluorescent Imaging technology. This VALA_TUBHUV1 assay was designed to detect chemical activation of tubulogenesis, i.e. agonism.Data from the assay component VALA_TUBHUV_Agonist_TubuleLength was analyzed at the endpoint, VALA_TUBHUV_Agonist_TubuleLength, in the positive analysis fitting direction relative to DMSO as the negative control and baseline of activity. Using a type of morphology reporter, gain-of-signal activity can be used to understand developmental effects. To generalize the intended target to other relatable targets, this assay endpoint is annotated to the neurodevelopment intended target family, where the subfamily is tubulogenesis.
This HUVEC-HDF assay was designed to detect chemical suppression of tubulogenesis, i.e. antagonism. […]

A short description of experiment [8]: VALA_TUBIPS_Agonist_CellCount: Viability Assessment in the VALA Sciences human iPS-derived Endothelial Tubule Formation (TUBIPS) Agonism Assay (AID 2284338).
Experiment [9] can be described thus: Tanguay_ZF_120hpf_MO24: Oregon State University Tanguay Lab 24 Hour Post-fertilization zebrafish Assay for Mortality (AID 2284389; active = hit-call score of the fitted dose curve at least 0.9, where 1 is the maximum; inactive = score below 0.9). The procedure:
Tanguay_ZF_120hpf is a whole embryo, multiplexed endpoint assay using zebrafish larvae exposed for 120 hours post fertilization on a 96-well plate.Tanguay_ZF_120hpf_MO24 is one of one assay component(s) measured or calculated from the Tanguay_ZF_120hpf assay. It is designed to make measurements of zebrafish development as detected with brightfield microscopy of developing zebrafish embryos.Data from the assay component Tanguay_ZF_120hpf_MO24 was analyzed into 1 assay endpoints. This assay endpoint, Tanguay_ZF_120hpf_MO24, was analyzed in the positive analysis fitting direction relative to DMSO as the negative control and baseline of activity. […]
Zebrafish husbandry: Tropical 5D wild-type adult zebrafish were housed in at an approximate density of 1000 per 100 gallon tank at the Sinnhuber Aquatic Research Laboratory, Oregon State University, Corvallis, OR. […] At 24 hpf, embryos were assessed for photomotor response using a custom photomotor response analysis tool (PRAT) and for developmental toxicity endpoints (MO24: mortality at 24 hpf, DP: developmental progression, SM: spontaneous movement, and NC: notochord distortion). At 120 hpf, locomotor activity was measured using Viewpoint Zebralab and assessed for 13 endpoints. […] If mortality occurred for an embryo (at either 24 or 120 hpf), the non-mortality endpoints were not measured.

The nature of experiment [10]: Tanguay_ZF_120hpf_DP24: Oregon State University Tanguay Lab 24 Hour Post-fertilization zebrafish Assay for Delayed Development (AID 2284390; active = hit-call score of the fitted dose curve at least 0.9, where 1 is the maximum; inactive = score below 0.9). A digest of the protocol:
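Dechorionated 5D wild-type zebrafish embryos exposed statically from 6 hpf, one per well, 0.64% DMSO final, 28 C, sealed and dark. Developmental progression scored at 24 hpf by brightfield as binary present/absent; dead embryos excluded.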

Several values for one entry are separate records, joined by “and”; a condition that tells them apart may be missing. Equal entries are not always repeated. Inconclusive results are not listed. Activity calls are given as the source filed them. The calls were made as follows, unless noted: active = hit-call score of the fitted dose curve at least 0.9, where 1 is the maximum; inconclusive = response in the unintended direction; inactive = score below 0.9.

Broadly, the AC50 is the concentration at which the activity in the assay is half-maximal. In the case of `Fc1ccc(C2(Cn3cncn3)OC2c2ccccc2Cl)cc1` (centres undefined), the AC50 is 1.14 µM (active) in experiment [1] and 1.23 µM (active) in experiment [2]. The outcome in experiment [3] was inactive. Regarding `CC(C)(C)CC(C)(C)c1ccc(O)cc1`, the AC50 in experiment [4] was 5.79 µM (active). `COc1cc(-c2ccc(N)c(OC)c2)ccc1N`: the half-maximal activity concentration (AC50) in experiment [4] was 19.3 µM (active) and 32.2 µM (active).

On to `O=C1C(Cl)=C(Cl)C(=O)c2ccccc21`, for which, in experiment [4], the AC50 is 43.7 µM (active).

With `ClC1(Cl)C2(Cl)C3(Cl)C4(Cl)C(Cl)(Cl)C5(Cl)C3(Cl)C1(Cl)C5(Cl)C24Cl` (centres undefined), the result in [4] was inactive. In the case of `O=C(Cc1ccccc1)c1ccccc1`, the AC50 in experiment [4] was 10 µM (active). Turning to `COP(=O)(OC)O/C(=C\Cl)c1cc(Cl)c(Cl)cc1Cl`, the AC50 in experiment [5] is 51.5 µM (active); in experiment [6], 51.5 µM (active); in experiment [4], 10.1 µM (active). Consider `O=[N+]([O-])c1ccc(O)c([N+](=O)[O-])c1`, for which, in experiment [4], the AC50 is 21.9 µM (active). Regarding `ClCC(Cl)CCl`, the outcome in [7] and in experiment [8] was inactive. For the compound `CCC(C)(C)c1ccc(O)c(C(C)(C)CC)c1`, the AC50 in experiment [4] was 13.3 µM (active). The same measure, in the same setting: the result for `COP(=S)(OC)Oc1ccc(Sc2ccc(OP(=S)(OC)OC)cc2)cc1` reads 2.89 µM (active).

With `O=C(O)C(F)(F)C(F)(F)C(F)(F)C(F)(F)C(F)(F)C(F)(F)F`, the call in experiment [5], in [9] and in experiment [10] was inactive. As for `CC(C)(c1ccccc1)c1ccc(O)c(C(C)(C)c2ccccc2)c1`, the AC50 in experiment [4] is 7.35 µM (active).

In the case of `O=C(O)C(F)(F)C(F)(F)C(F)(F)C(F)(F)C(F)(F)C(F)(F)C(F)(F)C(F)(F)C(F)(F)C(F)(F)F`, in experiment [4], the AC50 was 2.7 µM (active) and 47.2 µM (active). In addition, the call in [9] and in [10] was inactive. Turning to `CCC1(c2ccc(N)cc2)CCC(=O)NC1=O` (centres undefined), the call in experiment [1], in [2] and in [3] was inactive.

Turning to `Oc1ccc(-c2ccccc2)cc1`, the AC50 in [4] was 31.2 µM (active). Same read-out and setting: the result for `CC(C)c1cccc(C(C)C)c1O` reads 44.1 µM (active).

Consider `C=C(C)C(=O)[O][Sn]([CH2]CCC)([CH2]CCC)[CH2]CCC`, for which the figures for the AC50 in experiment [5] and in experiment [6] were 0.202 µM (active) and 0.188 µM (active), respectively. With `O=C1C2(Cl)C3(Cl)C4(Cl)C(Cl)(Cl)C5(Cl)C3(Cl)C1(Cl)C5(Cl)C24Cl` (centres undefined), the AC50 in experiment [5] is 17.9 µM (active); in experiment [6], 21.6 µM (active). In [4], the compound was called inactive. For `CCOP(=S)(OCC)Oc1nc(Cl)c(Cl)cc1Cl`, the AC50 in experiment [4] is 18.6 µM (active). As for `CC(C)(C)c1cc(O)ccc1O`, the AC50 in experiment [7] is 56 µM (active); in experiment [8], 50 µM (active). `CC1(C)CCC(Cc2ccc(Cl)cc2)C1(O)Cn1cncn1` (centres undefined): the AC50 in experiment [4] was 30.1 µM (active).

Turning to `C[C@H]1CCCC(=O)CCC/C=C/c2cc(O)cc(O)c2C(=O)O1`, in experiment [4], the AC50 is 50 µM (active).

In the case of `CCCCCCCCc1ccc(O)cc1`, the AC50 in experiment [4] is 36 µM (active).
